Experimental data from the supplement of paper PMC8728848.
About 410 targets per protein were measured; listed, in parts, are those with the strongest signals and a random draw of the rest.

Tests used:
Assay in all cases: glycan array binding signal (z-score within array); higher = stronger binding
Conditions in all cases: glycan notation: IUPAC condensed, linker removed
[1] = target: Gal(b1-4)GlcNAc(b1-3)Gal(b1-4)GlcNAc(b1-3)Gal(b1-4)GlcNAc(b1-2)[Gal(b1-4)GlcNAc(b1-3)Gal(b1-4)GlcNAc(b1-3)Gal(b1-4)GlcNAc(b1-6)]Man(a1-6)[Gal(b1-4)GlcNAc(b1-3)Gal(b1-4)GlcNAc(b1-3)Gal(b1-4)GlcNAc(b1-2)Man(a1-3)]Man(b1-4)GlcNAc(b1-4)[Fuc(a1-6)]GlcNAc
Outline: (§1)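 Arrays were curated from the Consortium for Functional Glycomics database, 3228 in total, and kept only where the protein sequence was available. Binding is expressed as a within-array Z-score. This score was averaged across arrays of the same protein sequence at different concentrations or buffers and across linkers, and negative values can be read as non-binding.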

[2] = target: Gal(b1-4)GlcNAc(b1-3)Gal(b1-4)GlcNAc(b1-3)Gal(b1-4)GlcNAc(b1-3)Gal(b1-4)GlcNAc(b1-3)Gal(b1-4)GlcNAc(b1-2)[Gal(b1-4)GlcNAc(b1-3)Gal(b1-4)GlcNAc(b1-3)Gal(b1-4)GlcNAc(b1-3)Gal(b1-4)GlcNAc(b1-3)Gal(b1-4)GlcNAc(b1-6)]Man(a1-6)[Gal(b1-4)GlcNAc(b1-3)Gal(b1-4)GlcNAc(b1-3)Gal(b1-4)GlcNAc(b1-3)Gal(b1-4)GlcNAc(b1-3)Gal(b1-4)GlcNAc(b1-2)Man(a1-3)]Man(b1-4)GlcNAc(b1-4)[Fuc(a1-6)]GlcNAc
Outline: as §1

[3] = target: Gal(b1-4)GlcNAc(b1-3)GalNAc
Outline: as §1

[4] = target: Gal(b1-4)GlcNAc(b1-6)[Gal(b1-4)GlcNAc(b1-3)]GalNAc
Outline: as §1

Gal3S4S(b1-4)GlcNAc = target: Gal3S4S(b1-4)GlcNAc
Outline: as §1

Gal4S(b1-4)GlcNAc = target: Gal4S(b1-4)GlcNAc
Outline: as §1

GalNAc(a1-3)GalNAc = target: GalNAc(a1-3)GalNAc
Outline: as §1

[5] = target: GalNAc(b1-3)Gal(a1-4)Gal(b1-4)GlcNAc(b1-3)Gal(b1-4)Glc
Outline: as §1

GalNAc(b1-3)GalNAc = target: GalNAc(b1-3)GalNAc
Outline: as §1

GalNAc(b1-3)GlcNAc = target: GalNAc(b1-3)GlcNAc
Outline: as §1

GalNAc3S(b1-4)GlcNAc3S = target: GalNAc3S(b1-4)GlcNAc3S
Outline: as §1

[6] = target: GlcNAc(a1-6)Gal(b1-4)GlcNAc
Outline: as §1

[7] = target: GlcNAc(b1-3)Gal(b1-4)GlcNAc(b1-2)[GlcNAc(b1-3)Gal(b1-4)GlcNAc(b1-6)]Man(a1-6)[GlcNAc(b1-3)Gal(b1-4)GlcNAc(b1-2)Man(a1-3)]Man(b1-4)GlcNAc(b1-4)GlcNAc
Outline: as §1

[8] = target: GlcNAc(b1-3)Gal(b1-4)GlcNAc(b1-3)Gal(b1-4)GlcNAc(b1-3)Gal(b1-4)GlcNAc(b1-2)Man(a1-3)[GlcNAc(b1-3)Gal(b1-4)GlcNAc(b1-3)Gal(b1-4)GlcNAc(b1-3)Gal(b1-4)GlcNAc(b1-2)Man(a1-6)]Man(b1-4)GlcNAc(b1-4)GlcNAc
Outline: as §1

[9] = target: GlcNAc(b1-3)[GlcNAc(b1-6)]GalNAc
Outline: as §1

Kdn(a2-3)Gal(b1-3)GalNAc = target: Kdn(a2-3)Gal(b1-3)GalNAc
Outline: as §1

Kdn(a2-3)Gal(b1-4)Glc = target: Kdn(a2-3)Gal(b1-4)Glc
Outline: as §1

[10] = target: Man(a1-3)[Man(a1-6)]Man(a1-6)[Man(a1-3)]Man(b1-4)GlcNAc(b1-4)GlcNAc
Outline: as §1

[11] = target: Neu5Ac(a2-3)Gal(b1-3)GalNAc(b1-3)Gal(a1-4)Gal(b1-4)Glc
Outline: as §1

[12] = target: Neu5Ac(a2-3)Gal(b1-3)GlcNAc
Outline: as §1

[13] = target: Neu5Ac(a2-3)Gal(b1-3)GlcNAc(b1-2)Man
Outline: as §1

[14] = target: Neu5Ac(a2-3)Gal(b1-3)GlcNAc(b1-2)Man(a1-3)[GlcNAc(b1-4)][Neu5Ac(a2-3)Gal(b1-3)GlcNAc(b1-2)Man(a1-6)]Man(b1-4)GlcNAc(b1-4)GlcNAc
Outline: as §1

[15] = target: Neu5Ac(a2-3)Gal(b1-4)GlcNAc(b1-2)Man(a1-3)[Neu5Ac(a2-3)Gal(b1-4)GlcNAc(b1-2)Man(a1-6)]Man(b1-4)GlcNAc(b1-4)[Fuc(a1-6)]GlcNAc
Outline: as §1

[16] = target: Neu5Ac(a2-6)Gal(b1-4)GlcNAc(b1-2)Man(a1-3)[Neu5Ac(a2-6)Gal(b1-4)GlcNAc(b1-2)Man(a1-6)]Man(b1-4)GlcNAc(b1-4)[Fuc(a1-6)]GlcNAc
Outline: as §1

[17] = target: Neu5Ac(a2-6)Gal(b1-4)GlcNAc(b1-2)[Neu5Ac(a2-6)Gal(b1-4)GlcNAc(b1-4)]Man(a1-3)[GlcNAc(b1-4)][Neu5Ac(a2-6)Gal(b1-4)GlcNAc(b1-4)Man(a1-6)]Man(b1-4)GlcNAc(b1-4)GlcNAc
Outline: as §1

[18] = target: Neu5Ac(a2-6)Gal(b1-4)GlcNAc(b1-3)Gal(b1-4)[Fuc(a1-3)]GlcNAc(b1-3)Gal(b1-4)[Fuc(a1-3)]GlcNAc
Outline: as §1

[19] = target: Neu5Ac(a2-6)Gal(b1-4)GlcNAc(b1-3)GalNAc
Outline: as §1

[20] = target: Neu5Ac(a2-8)Neu5Ac(a2-3)Gal(b1-3)GalNAc(b1-4)[Neu5Ac(a2-8)Neu5Ac(a2-3)]Gal(b1-4)Glc
Outline: as §1

[21] = target: Neu5Gc(a2-8)Neu5Gc(a2-3)Gal(b1-4)GlcNAc
Outline: as §1

B1: GS7807G-bfa-506-18-506 (Bacteroides fragilis) (protein)
chain: ASCDKFDEINTDPDATTKVTSSLLATGLLLDITSSSASKSFIYDELLAKQMAWGESMEDYQYNVFGRSGFGGYTTLINAQKMVESVSDDNVNAYDGLAHFIKAYKIFYMSMEMGDLPYEEALQGELGLVRPKYNTQKEVMNFILSDLETAYELFSTAKDFDGDPILGGSISKWKKATTAFQLKVLMHLSKKESDADLKVKERFARIVASGSLMESNEDNLQMKYADKANTVYPFHNTNTKHAGYAMLSTMLIDKFKATGDIRMFYYAKPAKAKLNEGVTADSWDAYIGTDPSLPFEQIEKAYATEQYSGFNARYTDYPSGEPVVRLGYAEQNFILAEAAVRGWISGDASAYYKKAIRAHMEFIASNTPDEEVYHHGHPITEEAIAAFLETPAIQLSGEKEEDIEKILTQRYLASFMQHPYDVYYDYRRTGYPVLPINPATNRNTMNDRLPMRWMYPKSESDYNLEHQNEALERQFGGVDDVNKLMWILQ
glycan array binding signal (z-score) [1]: 2.78 | glycan array binding signal (z-score) [2]: 4.67 | glycan array binding signal (z-score) [3]: -0.443 | glycan array binding signal (z-score) [4]: 1.86 | glycan array binding signal (z-score) (Gal3S4S(b1-4)GlcNAc): -0.454 | glycan array binding signal (z-score) (Gal4S(b1-4)GlcNAc): -0.273 | glycan array binding signal (z-score) (GalNAc(a1-3)GalNAc): -0.209 | glycan array binding signal (z-score) [5]: -0.567 | glycan array binding signal (z-score) (GalNAc(b1-3)GalNAc): -0.744 | glycan array binding signal (z-score) (GalNAc(b1-3)GlcNAc): 0.616 | glycan array binding signal (z-score) (GalNAc3S(b1-4)GlcNAc3S): -0.726 | glycan array binding signal (z-score) [6]: -0.271 | glycan array binding signal (z-score) [7]: 0.698 | glycan array binding signal (z-score) [8]: 0.543 | glycan array binding signal (z-score) [9]: -0.871 | glycan array binding signal (z-score) (Kdn(a2-3)Gal(b1-3)GalNAc): -0.399 | glycan array binding signal (z-score) (Kdn(a2-3)Gal(b1-4)Glc): -0.306 | glycan array binding signal (z-score) [10]: 3.61 | glycan array binding signal (z-score) [11]: -0.786 | glycan array binding signal (z-score) [12]: -0.636 | glycan array binding signal (z-score) [13]: 2.81 | glycan array binding signal (z-score) [14]: -0.528 | glycan array binding signal (z-score) [15]: -0.269 | glycan array binding signal (z-score) [16]: 4.41 | glycan array binding signal (z-score) [17]: -0.864 | glycan array binding signal (z-score) [18]: -0.153 | glycan array binding signal (z-score) [19]: 2.85 | glycan array binding signal (z-score) [20]: 0.197 | glycan array binding signal (z-score) [21]: -0.712
